Assay results published in PubChem BioAssay (Tox21).
Several values for one entry are separate records, joined by “and”; a condition that tells them apart may be missing. Equal entries are not always repeated. Records with an inconclusive call do not appear. Activity calls are given as the source filed them. Calls follow the shape of the dose curve; as a rule, active = well fitted curve in the direction sought with a large enough effect in the repeat runs; inconclusive = weak or mixed curves; inactive = no such curve, though single readings can be large; an effect the other way counts as inactive or inconclusive.

Experiments:
[1] = A CellTox Green Cytotoxicity Assay to monitor cytotoxicity in HEK293 cells - 40 hour (AID 1224871); also: nearly all actives have a fitted effect of over 45% in size; also: potency is read from the fitted curve at half-maximal effect
How it was run: (§1)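 Real-time, in one plate: 600 HEK293 cells/well with dead-cell DNA dye, pinned compound after 5 h, 37 C incubation over 40 h; viable cells give no appreciable fluorescence.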

[2] = qHTS RealTime-Glo MT Cell Viability Assay in HepG2 cells - 8 hour (AID 1224873); also: nearly all actives have a fitted effect of over 55% in size
How it was run: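 Real-time viability: cells seeded at 600 per well together with NanoLuc and cell-permeant prosubstrate, compounds added after 5 h incubation. Luminescence tracked at 0, 8, 16, 24, 32 and 40 h of exposure.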

[3] = A CellTox Green Cytotoxicity Assay to monitor cytotoxicity in HEK293 cells - 24 hour (AID 1224875); also: series mostly up to about 77 µM; nearly all actives have a fitted effect of over 45% in size
How it was run: as §1

[4] = A CellTox Green Cytotoxicity Assay to monitor cytotoxicity in HepG2 cells - 16 hour (AID 1224876); also: nearly all actives have a fitted effect of over 45% in size; also: potency is read from the fitted curve at half-maximal effect
How it was run: (§2)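 Cytotoxicity was tracked as dead-cell DNA fluorescence in HepG2 cells treated with test compounds at 37 C; each time-point value comes from one kinetic series spanning 0, 8, 16, 24, 32 and 40 h.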

[5] = qHTS RealTime-Glo MT Cell Viability Assay in HepG2 cells - 32 hour (AID 1224877); also: nearly all actives have a fitted effect of over 55% in size; also: potency is read from the fitted curve at half-maximal effect
How it was run: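 HepG2 suspension premixed with RealTime-Glo reagents is plated at 600 cells per well and left 5 h at 37 C/5% CO2. Compounds in DMSO then go in, and bioluminescence reflecting viable cell number is recorded over 40 h.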

[6] = A CellTox Green Cytotoxicity Assay to monitor cytotoxicity in HepG2 cells - 24 hour (AID 1224878); also: nearly all actives have a fitted effect of over 45% in size; also: potency is read from the fitted curve at half-maximal effect
How it was run: as §2

[7] = qHTS RealTime-Glo MT Cell Viability Assay in HEK293 cells - 0 hour (AID 1224880)
How it was run: (§3)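 Kinetic, non-lysing viability readout. Seed HEK293 (600/well) with reagent, incubate 5 h at 37 C/5% CO2, pin 23 nL compound in DMSO, incubate at 37 C, read luminescence at 0, 8, 16, 24, 32, 40 h.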

[8] = qHTS RealTime-Glo MT Cell Viability Assay in HEK293 cells - 16 hour (AID 1224872); also: nearly all actives have a fitted effect of over 50% in size; also: potency is read from the fitted curve at half-maximal effect; as to activity change, negative = cytotoxicity: top concentration of the series differs between compounds
How it was run: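 Reads taken at 0, 8, 16, 24, 32 and 40 h from the same wells. HEK293 cells (600/well) carried RealTime-Glo reagents from seeding, with compound added after a 5 h settle at 37 C.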

[9] = qHTS RealTime-Glo MT Cell Viability Assay in HEK293 cells - 40 hour (AID 1224874); conditions: RealTime-Glo luminescence; max response: hits give low values; also: nearly all actives have a fitted effect of over 50% in size; also: potency is read from the fitted curve at half-maximal effect
How it was run: as §3

[10] = A CellTox Green Cytotoxicity Assay to monitor cytotoxicity in HepG2 cells - 40 hour (AID 1224879); also: nearly all actives have a fitted effect of over 40% in size; also: potency is read from the fitted curve at half-maximal effect
How it was run: as §2
% is scaled to controls: 0 for no effect and ±100 for the full control effect.

C=CCc1ccc(OC(=O)Cc2ccccc2)c(OC)c1
inactive: Potency [1] | Potency [2] | Potency [3] | Potency [4] | Potency [5] | Potency [6] | outcome [7]

COc1cc(CC#N)cc(OC)c1OC
inactive: Potency [1] | Potency [8] | max response [9] 0.767% | Potency [4] | Potency [5] | Potency [6] | Potency [10] | outcome [7]

CCC(C)(C)O
inactive: Potency [1] | Potency [8] | max response [9] 6.83% | Potency [3] | Potency [4] | Potency [5] | Potency [6] | Potency [10] | outcome [7]

CCC(=O)O[C@@H]1C=C2CCC3C(CCC4(C)C3CC[C@@H]4OC(=O)CC)C2CC1 (stereo partly drawn)
inactive: Potency [8] | Potency [2] | max response [9] -21.1% | Potency [4] | Potency [5] | Potency [6] | Potency [10] | outcome [7]

Nc1c(Br)cc(Br)c2c1C(=O)c1ccccc1C2=O
inactive: cytotoxicity increase [1] -1.3% [at 15.8 µM] | viability change, negative = cytotoxic [2] -13.9% [at 15.8 µM] | activity change [3] -4.1% [at 15.8 µM, hits give high values] | cytotoxicity increase [4] -4.68% [at 15.8 µM] | activity change, negative = cytotoxic [5] 5.09% [at 15.8 µM] | cytotoxicity [6] -5.93% [at 15.8 µM] | cytotoxicity increase [10] -11% [at 15.8 µM] | activity change, negative = cytotoxicity [7] -4.62% [at 15.8 µM]

CCCCC1C(=O)NC(=O)N(C2CCCCC2)C1=O (stereo not drawn)
inactive: Potency [1] | Potency [8] | max response [9] -0.655% | Potency [4] | Potency [5] | Potency [6] | Potency [10] | outcome [7]

O=[N+]([O-])c1cc(Cl)c(Cl)cc1Cl
inactive: Potency [8] | Potency [2] | max response [9] 2.2% | Potency [4] | Potency [5] | Potency [6] | Potency [10] | outcome [7]

C#C[C@]1(O)CC[C@H]2[C@@H]3CCC4=CC(=O)CCC4=C3C=C[C@@]21CC
inactive: Potency [1] | Potency [4] | Potency [5] | Potency [6] | Potency [10] | outcome [7]

CCCC[N+](CCCC)(CCCC)CCCC
inactive: Potency [1] | Potency [2] | Potency [3] | Potency [4] | Potency [5] | Potency [6] | Potency [10] | outcome [7]

CN(C)N
inactive: Potency [8] | Potency [2] | max response [9] 6.16% | Potency [5] | outcome [7]
active: Potency [4] 54.9 µM

C[C@H]1[C@@H]2Cc3ccc(O)cc3[C@@]1(C)CCN2C
inactive: Potency [8] | Potency [2] | max response [9] -5.05% | Potency [3] | Potency [4] | Potency [5] | Potency [6] | Potency [10]

C=CCN1C[C@H](C)N([C@H](c2ccc(C(=O)N(CC)CC)cc2)c2cccc(OC)c2)C[C@H]1C
inactive: Potency [4] | Potency [5] | Potency [6] | outcome [7]
active: Potency [9] 19 µM | Potency [10] 21.3 µM

CC(Cc1ccccc1)NCc1ccccc1Cl (stereo not drawn)
inactive: Potency [8] | Potency [2] | max response [9] -14.1% | Potency [4] | Potency [5] | Potency [6] | Potency [10] | outcome [7]

Nc1ccc2c(c1)Cc1ccccc1-2
inactive: Potency [1] | Potency [2] | Potency [3] | Potency [4] | Potency [5] | Potency [6] | Potency [10] | outcome [7]

C[C@]12CC[C@H]3[C@@H](CCC4=CC(=O)CC[C@@H]43)[C@@H]1CC[C@@H]2OC(=O)CCc1ccccc1
inactive: Potency [8] | Potency [2] | max response [9] 0.945% | Potency [3] | Potency [4] | Potency [5] | Potency [6] | Potency [10] | outcome [7]

Cc1nc2ccccc2c(=O)n1-c1ccccc1Cl
active: Potency [9] 21.4 µM
inactive: Potency [1] | Potency [3] | Potency [4] | Potency [5] | Potency [6] | Potency [10]

C=CCSSCC=C
inactive: Potency [1] | Potency [8] | max response [9] 1.18% | Potency [4] | Potency [5] | Potency [6] | Potency [10] | outcome [7]

COc1ccccc1N1CCNCC1
inactive: Potency [1] | Potency [8] | max response [9] -1.42% | Potency [3] | Potency [4] | Potency [5] | Potency [6] | Potency [10] | outcome [7]

CCCC[P+](CC)(CCCC)CCCC (tested in a mixture with another compound)
inactive: Potency [1] | Potency [2] | Potency [4] | Potency [5] | Potency [6] | Potency [10]

O=C1c2ccccc2C(=O)N1SC(Cl)(Cl)Cl
inactive: outcome [7]
active: Potency [1] 10.8 µM and 11 µM | Potency [8] 3.42 µM and 3.89 µM | Potency [9] 6.82 µM and 9.77 µM | Potency [4] 43 µM and 54.9 µM | Potency [5] 34.2 µM and 13.8 µM | Potency [6] 34.2 µM and 21.9 µM | Potency [10] 21.6 µM and 12.3 µM
